# Test results as given in PubChem BioAssay (EPA / NIEHS).
# Where “and” joins values, the source holds several entries; their conditions need not be identical. Equal values may be shown once. Results filed as inconclusive are left out. A structure can be active in one record and inactive in another. Calls of active or inactive are those of the source. Rule for the calls: active = hit-call score of the fitted dose curve at least 0.9, where 1 is the maximum; inconclusive = response in the unintended direction; inactive = score below 0.9.
# Molecular target: human Peroxisome Proliferator-activated Receptor alpha (PPARa), PPARA (gene 5465) (UniProt Q07869)
# Sequence (Q07869 whole entry, looked up): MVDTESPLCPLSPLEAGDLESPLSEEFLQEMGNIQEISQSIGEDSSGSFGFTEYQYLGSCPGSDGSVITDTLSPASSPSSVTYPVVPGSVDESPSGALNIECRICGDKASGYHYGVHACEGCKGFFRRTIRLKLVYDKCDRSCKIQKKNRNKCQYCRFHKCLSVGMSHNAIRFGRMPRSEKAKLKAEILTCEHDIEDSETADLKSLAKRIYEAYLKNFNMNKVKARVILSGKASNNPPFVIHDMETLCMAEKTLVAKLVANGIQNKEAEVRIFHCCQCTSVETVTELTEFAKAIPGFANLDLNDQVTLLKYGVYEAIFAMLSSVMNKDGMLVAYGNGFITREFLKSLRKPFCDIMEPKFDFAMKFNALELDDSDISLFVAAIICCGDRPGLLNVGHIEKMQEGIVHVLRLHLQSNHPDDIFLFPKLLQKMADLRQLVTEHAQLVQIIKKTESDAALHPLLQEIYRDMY
# Assay: ATG_PPARa_TRANS: Attagene TRANS-FACTORIAL HepG2 Assay for human Peroxisome Proliferator-activated Receptor alpha (PPARa) (AID 2283001);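 for AC50: potency for gain of reporter signal over DMSO so agonist or activator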
# Procedure: ATG_TRANS is a cell-based, multiplexed-readout assay that uses HepG2, a human liver cell line, with measurements taken at 24 hours after chemical dosing in a 24-well plate.ATG_PPARa_TRANS is one of 30 assay component(s) measured or calculated from the ATG_TRANS assay. It is designed to make measurements of mRNA induction, a form of inducible reporter, as detected with fluorescence intensity signals by Reverse transcription polymerase chain reaction (RT-PCR) and Capillary electrophoresis technology.Data from the assay component ATG_PPARa_TRANS was analyzed into 1 assay endpoint. This assay endpoint, ATG_PPARa_TRANS, was analyzed in the positive analysis fitting direction relative to DMSO as the negative control and baseline of activity. Using a type of inducible reporter, measures of mRNA for gain-of-signal activity can be used to understand the reporter gene at the transcription factor-level as they relate to the gene PPARA. Furthermore, this assay endpoint can be referred to as a primary readout, because this assay has produced multiple assay endpoints where this one serves a reporter gene function. To generalize the intended target to other relatable targets, this assay endpoint is annotated to the nuclear receptor intended target family, where the subfamily is non-steroidal.
# Human liver HepG2 cells are transiently transfected with multiple reporter transcription units (MRTUs) in 6-well plates using FuGene 6 reagent (Roche; 3 ml FuGene/1 mg DNA). The MRTU constructs are regulated by a cis-regulating element (promoter). […] A major difference between the CIS and TRANS system is that in CIS activities of endogenous TFs are measured, whereas the TRANS assay evaluates changes in activities of exogenous, chimeric NR-Gal4 proteins. […] At the end of 24 hour incubation, total RNA was isolated using TriZol reagent (Invitrogen). The isolated RNA is then reverse-transcribed using oligo(dT) primer and Mo-MLV reverse transcriptase (Invitrogen) with DNAse I (Ambion) treatment for 30 min. The one-tenth of the produced cDNA was amplified by PCR using Taq DNA polymerase (Invitrogen) and two reporter sequence-specific primers. The PCR products were fluorescently labeled by primer extension with 6-arboxyfluorescein (6-FAM) 5'-labeled reporter sequence-specific primer (2 min at 95 C, 20 s at 68 C and 10 min at 72 C) and these products were digested with 5U of HpaI (New England Biolabs) for 2h at 37 C. The fragments were purified using Qiaquick PCR columns (Qiagen), analyzed on an ABI 3130xL genetic analyzer (Applied Biosystems) with peak positions identified by using a set of X-rhodamine (ROX)-labeled MapMarker1000 molecular weight standards (BioVentures). The raw capillary electrophoresis data was processed using Attagraph software (Attagene).
Structure (SMILES),outcome,AC50
CCOCN(C(=O)CCl)c1c(C)cccc1CC,inactive,
ClC1C(Cl)C(Cl)C(Cl)C(Cl)C1Cl (stereo not given),inactive,
O=S1OCC2C(CO1)C1(Cl)C(Cl)=C(Cl)C2(Cl)C1(Cl)Cl (stereo not given),inactive,
Oc1cc(Cl)ccc1Oc1ccc(Cl)cc1Cl,inactive,17.5 µM (active) and 17.4 µM (active)
CNC(=O)CSP(=S)(OC)OC,inactive,
Oc1ccc(Cl)cc1Cc1ccccc1,inactive,53.5 µM (active)
C#CCN1C(=O)COc2cc(F)c(N3C(=O)C4=C(CCCC4)C3=O)cc21,inactive,
COP(=S)(OC)Oc1ccc(SC)c(C)c1,inactive,
COP(=S)(OC)Oc1ccc([N+](=O)[O-])cc1,inactive,
O=C(O)COc1ccc(Cl)cc1Cl,inactive,
N#CN,inactive,
CCN(CC)C(=O)SCc1ccc(Cl)cc1,inactive,
CC(C)OC(=O)Nc1cccc(Cl)c1,inactive,
CCC(C)Nc1c([N+](=O)[O-])cc(C(C)(C)C)cc1[N+](=O)[O-] (stereo not given),inactive,
CNC(=O)Oc1ccccc1OC(C)C,inactive,
CN1CSC(=S)N(C)C1,inactive,
COc1cc(OC)nc(NC(=O)NS(=O)(=O)c2cc(NC=O)ccc2C(=O)N(C)C)n1,inactive,

Structure (SMILES),outcome,AC50
O=C(O)C(F)(F)C(F)(F)C(F)(F)C(F)(F)C(F)(F)C(F)(F)C(F)(F)F,,22.8 µM (active) [middle of 4 runs]
COc1nn(CSP(=S)(OC)OC)c(=O)s1,inactive,
O=C(O)CCCOc1ccc(Cl)cc1Cl,inactive,
COC(=O)c1ccccc1S(=O)(=O)NC(=O)Nc1nc(C)nc(OC)n1,inactive,
N#Cc1c(Cl)c(Cl)c(Cl)c(C#N)c1Cl,inactive,
CNC(=O)Oc1cccc(N=CN(C)C)c1,inactive,
CNC(=O)/C=C(\C)OP(=O)(OC)OC,inactive,
COC(=O)c1ccccc1CS(=O)(=O)NC(=O)Nc1nc(OC)cc(OC)n1,inactive,
OCCOc1ccccc1,inactive,
CCS(=O)(=O)c1cccnc1S(=O)(=O)NC(=O)Nc1nc(OC)cc(OC)n1,inactive,
CCC(C)(C)C(=O)OC1=C(c2ccc(Cl)cc2Cl)C(=O)OC12CCCCC2,inactive,
CC(C)(C)C(O)C(Oc1ccc(Cl)cc1)n1cncn1 (stereo not given),inactive,
CCCN(CCOc1c(Cl)cc(Cl)cc1Cl)C(=O)n1ccnc1,inactive,
CCOc1nc(NC)nc(NC(=O)NS(=O)(=O)c2ccccc2C(=O)OC)n1,inactive,
O=S(=O)(O)C(F)(F)C(F)(F)C(F)(F)C(F)(F)C(F)(F)C(F)(F)C(F)(F)C(F)(F)F,inactive,
CC1(c2ccc(Oc3ccccc3)cc2)OC(=O)N(Nc2ccccc2)C1=O (stereo not given),inactive,
